Several values for one entry are separate records, joined by “and”; a condition that tells them apart may be missing. Equal values may be shown once. Results filed as inconclusive are left out. Some structures have more than one record in an assay (separate samples or runs), and their calls can disagree. Activity calls are given as the source filed them. The call rests on the fitted dose curve; in most records, active means well fitted curve in the direction sought with a large enough effect in the repeat runs; inconclusive means weak or mixed curves; inactive means no such curve, though single readings can be large; an effect the other way counts as inactive or inconclusive.

For 36 compounds, Potency results are on record in PubChem BioAssay (Tox21).
Potency means the concentration at half of the fitted maximal effect.

The first assay can be described thus: qHTS assay to identify small molecule that activate the aryl hydrocarbon receptor (AhR) signaling pathway - cell viability counter screen (AID 743086). Further: nearly all actives have a fitted effect of over 45% in size. To be noted: HepG2-AhR-luc viability, CellTiter-Fluor, 24 h; series mostly up to 70.3 µM. The gist of the method:
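HepG2-AhR-luc (HG2L7.5c1) cells, 4000/well, treated 24 h at 37 C with compound; viability measured as CellTiter-Fluor fluorescence after 30 min in the same wells as the luciferase read.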
With `O=C1CCCc2c1cc1ccc3cccc4ccc2c1c34`, the Potency result is “inactive”.

Regarding `NC(=O)CC[C@@H]1NC(=O)[C@H](Cc2ccccc2)NC(=O)[C@H](Cc2ccc(O)cc2)NC(=O)CCSSC[C@@H](C(=O)N2CCC[C@H]2C(=O)N[C@@H](CCCN=C(N)N)C(=O)NCC(N)=O)NC(=O)[C@H](CC(N)=O)NC1=O`, the Potency result is “inactive”. Turning to `C=CC(=O)OCCn1c(=O)n(CCOC(=O)C=C)c(=O)n(CCOC(=O)C=C)c1=O`, the Potency is 38.6 µM (active). With `C[C@H](CCC(=O)O)[C@H]1CC[C@H]2[C@@H]3CC[C@@H]4C[C@H](O)CC[C@]4(C)[C@H]3CC[C@]12C`, the Potency result was “inactive”. Same read-out and setting: the value for `CCCCCCCCCCCC(=O)NCCCN(C)C` was 54.5 µM (active); that for `Cc1cc(C2CCCCC2)n(O)c(=O)c1` was “inactive”; that for `CCCCCCCC[P+](CCCCCCCC)(CCCCCCCC)CCCCCCCC` was 19.2 µM (active). For the compound `CCCC(c1cc(C(C)(C)C)c(O)cc1C)c1cc(C(C)(C)C)c(O)cc1C`, the Potency entry was “inactive”. Same read-out and setting: the value for `CC/C(=C(\c1ccc(O)cc1)c1ccc(OCCN(C)C)cc1)c1ccccc1` was 54.6 µM (active).

As to `C[C@@H](NCCCc1cccc(C(F)(F)F)c1)c1cccc2ccccc12`, the Potency was 29.8 µM (active). Take `Oc1cccc(-c2c3nc(c(-c4cccc(O)c4)c4ccc([nH]4)c(-c4cccc(O)c4)c4nc(c(-c5cccc(O)c5)c5ccc2[nH]5)CC4)C=C3)c1`: the Potency is 26.6 µM (active) and 29.8 µM (active). Consider `CC(C)(C)C(=O)OCOC(=O)[C@@H]1N2C(=O)[C@@H](NC(=O)[C@H](N)c3ccccc3)[C@H]2SC1(C)C`, for which the Potency entry is “inactive”.

For the compound `O=C(Oc1cccc2cccnc12)c1ccccc1`, the Potency entry is “inactive”. For the compound `CCCCC(CC)CN=C(N)NC(N)=NCCCCCCN=C(N)NC(N)=NCC(CC)CCCC` (configuration not stated), the Potency is 21.1 µM (active). `Clc1ccc2cc3ccccc3cc2c1`: the Potency result was “inactive”. Regarding `CN(C)c1ccc(C2(c3ccc(N(C)C)cc3)OC(=O)c3cc(N(C)C)ccc32)cc1`, the Potency entry is “inactive”. On the same count and under the same terms, the same measure for `CC(=O)N1CCN(c2ccc(OC[C@H]3CO[C@](Cn4ccnc4)(c4ccc(Cl)cc4Cl)O3)cc2)CC1`: “inactive and 27.3 µM (active)”; for `Cc1[nH]cnc1C[C@H]1CCc2c(C)c3ccccc3n2C1=O`: “inactive”. With `C=CC(=O)OCC(CO)(COCC(COC(=O)C=C)(COC(=O)C=C)COC(=O)C=C)COC(=O)C=C`, the Potency was 6.04 µM (active).

With `NNc1nc(-c2ccc(N)cc2)cs1`, the Potency result was “inactive”. Turning to `CC(C)c1ccc2c(c1)CC[C@H]1[C@](C)(CN)CCC[C@]21C`, the Potency is 54.5 µM (active). On to `[Cl][Bi]([Cl])([c]1ccccc1)([c]1ccccc1)[c]1ccccc1`, for which the Potency is 19.2 µM (active). Turning to `Cc1cc(CCN2CCN(c3nsc4ccccc34)CC2)cc2c1NC(=O)CC2(C)C`, the Potency is 27.3 µM (active).

Consider `CCCCN(CCCC)c1ccc(C(=O)c2ccccc2C(=O)O)c(O)c1`, for which the Potency entry was “inactive”. Regarding `O=C(Nc1cccc(Cl)c1)OCC#CCCl`, the Potency is 27.3 µM (active). The same measure, in the same setting: the value for `Oc1cc2ccccc2c2ccccc12` was 24.3 µM (active); that for `C=CC(=O)OCC(CO)(COC(=O)C=C)COC(=O)C=C` was 13.7 µM (active) and 27.3 µM (active).

With `C[n+]1cc2c3c(ccc2c2ccc4cc5c(cc4c21)OCO5)OCO3`, the Potency is 10.6 µM (active). Take `COc1ccc(C(=O)/C(Br)=C\C(=O)O)cc1`: the Potency result is “inactive”. As for `CCN(Cc1cccnc1)C(=O)c1cccc(Cl)c1[C@]1(C)C(=O)N(Cc2ccc(OC)cc2OC)c2ccc(Cl)cc21`, the Potency was 11.4 µM (active). For `CS(=O)(=O)CCNCc1ccc(-c2ccc3ncnc(Nc4ccc(OCc5cccc(F)c5)c(Cl)c4)c3c2)o1`, the Potency result was “inactive”. Still for that read-out and setting: the same measure for `CN(C)C(=O)C1(N2CCCCC2)CCN(CC[C@@]2(c3ccc(Cl)c(Cl)c3)CN(C(=O)c3ccccc3)CCO2)CC1`: 20.3 µM (active); for `CCCCCCCCCCCCc1ccc(O)cc1`: “inactive”. With `CCCCCCCCOc1ccccc1C(=O)Nc1ccc(C(=O)OCC[N+](C)(CC)CC)cc1`, the Potency result was “inactive”. As to `CC(C)(C)C(=O)OCOC(=O)C1N2C(=O)CC2S(=O)(=O)C1(C)C` (configuration not stated), the Potency entry was “inactive”. As to `O=S1(=O)CC(Cl)(Cl)C(Cl)(Cl)C1`, the Potency is 13.7 µM (active).

The nature of another assay: qHTS assay to identify small molecule antagonists of the peroxisome proliferator-activated receptor gamma (PPARg) signaling pathway - cell viability counter screen (AID 743194). Further: nearly all actives have a fitted effect of over 55% in size. To be noted: PPARg-bla HEK293H viability, CellTiter-Glo luminescence, 17 h, co-treated with 50 nM rosiglitazone; series mostly up to 62.6 µM. The gist of the method: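 Cytotoxicity counter screen in PPARg-bla HEK293H cells, same wells as reporter assay. Compounds plus 50 nM rosiglitazone (final) for 17 h at 37 C, then viability read by CellTiter-Glo luminescence.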
`O=C1CCCc2c1cc1ccc3cccc4ccc2c1c34`: the Potency result is “inactive”. Take `NC(=O)CC[C@@H]1NC(=O)[C@H](Cc2ccccc2)NC(=O)[C@H](Cc2ccc(O)cc2)NC(=O)CCSSC[C@@H](C(=O)N2CCC[C@H]2C(=O)N[C@@H](CCCN=C(N)N)C(=O)NCC(N)=O)NC(=O)[C@H](CC(N)=O)NC1=O`: the Potency entry is “inactive”.

In the case of `C=CC(=O)OCCn1c(=O)n(CCOC(=O)C=C)c(=O)n(CCOC(=O)C=C)c1=O`, the Potency is 13.8 µM (active). `C[C@H](CCC(=O)O)[C@H]1CC[C@H]2[C@@H]3CC[C@@H]4C[C@H](O)CC[C@]4(C)[C@H]3CC[C@]12C`: the Potency was 21.8 µM (active) and 49 µM (active).

For the compound `CCCCCCCC[P+](CCCCCCCC)(CCCCCCCC)CCCCCCCC`, the Potency was 4.34 µM (active). In the case of `CCCC(c1cc(C(C)(C)C)c(O)cc1C)c1cc(C(C)(C)C)c(O)cc1C`, the Potency was 17.6 µM (active). `CC/C(=C(\c1ccc(O)cc1)c1ccc(OCCN(C)C)cc1)c1ccccc1`: the Potency was 17.4 µM (active). Turning to `C[C@@H](NCCCc1cccc(C(F)(F)F)c1)c1cccc2ccccc12`, the Potency was 26.6 µM (active). Same read-out and setting: the value for `Oc1cccc(-c2c3nc(c(-c4cccc(O)c4)c4ccc([nH]4)c(-c4cccc(O)c4)c4nc(c(-c5cccc(O)c5)c5ccc2[nH]5)CC4)C=C3)c1` was 29.8 µM (active); that for `CC(C)(C)C(=O)OCOC(=O)[C@@H]1N2C(=O)[C@@H](NC(=O)[C@H](N)c3ccccc3)[C@H]2SC1(C)C` was “inactive”; that for `O=C(Oc1cccc2cccnc12)c1ccccc1` was “inactive”.

On to `CCCCC(CC)CN=C(N)NC(N)=NCCCCCCN=C(N)NC(N)=NCC(CC)CCCC` (configuration not stated), for which the Potency is 11.9 µM (active).

Turning to `Clc1ccc2cc3ccccc3cc2c1`, the Potency entry is “inactive”. Turning to `CN(C)c1ccc(C2(c3ccc(N(C)C)cc3)OC(=O)c3cc(N(C)C)ccc32)cc1`, the Potency entry was “inactive”. Take `CC(=O)N1CCN(c2ccc(OC[C@H]3CO[C@](Cn4ccnc4)(c4ccc(Cl)cc4Cl)O3)cc2)CC1`: the Potency is 43.6 µM (active). For the compound `Cc1[nH]cnc1C[C@H]1CCc2c(C)c3ccccc3n2C1=O`, the Potency was 19 µM (active). As for `C=CC(=O)OCC(CO)(COCC(COC(=O)C=C)(COC(=O)C=C)COC(=O)C=C)COC(=O)C=C`, the Potency was 3.05 µM (active).

Regarding `NNc1nc(-c2ccc(N)cc2)cs1`, the Potency result is “inactive”. With `CC(C)c1ccc2c(c1)CC[C@H]1[C@](C)(CN)CCC[C@]21C`, the Potency is 11 µM (active). Consider `[Cl][Bi]([Cl])([c]1ccccc1)([c]1ccccc1)[c]1ccccc1`, for which the Potency was 3.45 µM (active). Consider `Cc1cc(CCN2CCN(c3nsc4ccccc34)CC2)cc2c1NC(=O)CC2(C)C`, for which the Potency was 19.5 µM (active). On to `CCCCN(CCCC)c1ccc(C(=O)c2ccccc2C(=O)O)c(O)c1`, for which the Potency is 44.1 µM (active). Take `O=C(Nc1cccc(Cl)c1)OCC#CCCl`: the Potency was 24.5 µM (active).

For `Oc1cc2ccccc2c2ccccc12`, the Potency is 3.89 µM (active). Same read-out and setting: the value for `C=CC(=O)OCC(CO)(COC(=O)C=C)COC(=O)C=C` was 11 µM (active) and 4.36 µM (active); that for `C[n+]1cc2c3c(ccc2c2ccc4cc5c(cc4c21)OCO5)OCO3` was 1.3 µM (active).

On to `CS(=O)(=O)CCNCc1ccc(-c2ccc3ncnc(Nc4ccc(OCc5cccc(F)c5)c(Cl)c4)c3c2)o1`, for which the Potency is 15 µM (active). On to `CN(C)C(=O)C1(N2CCCCC2)CCN(CC[C@@]2(c3ccc(Cl)c(Cl)c3)CN(C(=O)c3ccccc3)CCO2)CC1`, for which the Potency is 16.2 µM (active).

In the case of `CCCCCCCCCCCCc1ccc(O)cc1`, the Potency is 19.5 µM (active). Turning to `CC(C)(C)C(=O)OCOC(=O)C1N2C(=O)CC2S(=O)(=O)C1(C)C` (configuration not stated), the Potency entry is “inactive”. For `O=S1(=O)CC(Cl)(Cl)C(Cl)(Cl)C1`, the Potency is 5.49 µM (active).
